# Experimental data: the supplement of paper PMC9492666
# Counter-ions that a name gives are not always drawn.
# System: HCC1937
# Experiment: relative cell viability, compound + erastin, vs DMSO (fraction of DMSO control); higher = less growth inhibition
# Details: 72 h
# 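Further: viability read by CCK-8 kit in 96-well plates, part of a combination screen pairing lipid-metabolism-targeting compounds with erastin.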
row,SMILES,relative cell viability
1,NC(=O)c1ncn([C@@H]2O[C@H](CO)[C@@H](O)[C@H]2O)c1N [AICAR (Acadesine)] + CCOc1ccccc1-n1c(C(C)N2CCN(C(=O)COc3ccc(Cl)cc3)CC2)nc2ccccc2c1=O [erastin],0.85
2,O=C(O)c1ccnc(N2CC(O)(c3ccc(OCc4c(-c5c(Cl)cccc5Cl)noc4C4CC4)cc3Cl)C2)c1 [Cilofexor] + CCOc1ccccc1-n1c(C(C)N2CCN(C(=O)COc3ccc(Cl)cc3)CC2)nc2ccccc2c1=O [erastin],0.577
3,"COc1ccc(-c2coc3cc(OC)ccc3c2=O)cc1 [4',7-Dimethoxyisoflavone] + CCOc1ccccc1-n1c(C(C)N2CCN(C(=O)COc3ccc(Cl)cc3)CC2)nc2ccccc2c1=O [erastin]",0.313
4,O=C(Nc1ccccc1)c1cc([N+](=O)[O-])ccc1Cl + CCOc1ccccc1-n1c(C(C)N2CCN(C(=O)COc3ccc(Cl)cc3)CC2)nc2ccccc2c1=O [erastin],0.71
5,CC1=C[C@]2(O)O[C@@]3(CC2=C(C)C)[C@@H](C)CC[C@@H]13 [Curcumenol] + CCOc1ccccc1-n1c(C(C)N2CCN(C(=O)COc3ccc(Cl)cc3)CC2)nc2ccccc2c1=O [erastin],0.55
6,CCC(CC)CC1(C(=O)Nc2ccccc2SC(=O)C(C)C)CCCCC1 [Dalcetrapib] + CCOc1ccccc1-n1c(C(C)N2CCN(C(=O)COc3ccc(Cl)cc3)CC2)nc2ccccc2c1=O [erastin],0.737
7,Fc1ccc(-c2c3cccc(C(F)(F)F)c3nn2Cc2ccc(F)cc2Cl)cc1 + CCOc1ccccc1-n1c(C(C)N2CCN(C(=O)COc3ccc(Cl)cc3)CC2)nc2ccccc2c1=O [erastin],0.797
8,CCC1C(O)C2C3CCC(C(C)CCO)C3(C)CCC2C2(C)CCC(O)CC12 (configuration not stated) + CCOc1ccccc1-n1c(C(C)N2CCN(C(=O)COc3ccc(Cl)cc3)CC2)nc2ccccc2c1=O [erastin],0.656
9,O=C(Oc1ccc([N+](=O)[O-])cc1)N1CCC(C(O)(c2ccc3c(c2)OCO3)c2ccc3c(c2)OCO3)CC1 + CCOc1ccccc1-n1c(C(C)N2CCN(C(=O)COc3ccc(Cl)cc3)CC2)nc2ccccc2c1=O [erastin],0.556
10,Cc1ccc(CN(CC(O)COc2cccc3[nH]ccc23)C(C)(C)C)cc1 (configuration not stated) + CCOc1ccccc1-n1c(C(C)N2CCN(C(=O)COc3ccc(Cl)cc3)CC2)nc2ccccc2c1=O [erastin],0.731
11,COc1ccc(-c2cc(=O)c3c(O)c(OC)c(OC)c(OC)c3o2)cc1OC + CCOc1ccccc1-n1c(C(C)N2CCN(C(=O)COc3ccc(Cl)cc3)CC2)nc2ccccc2c1=O [erastin],0.573
12,O=C(Nc1ccccc1)N1CCN(c2nc(-c3ccccc3)ns2)CC1 + CCOc1ccccc1-n1c(C(C)N2CCN(C(=O)COc3ccc(Cl)cc3)CC2)nc2ccccc2c1=O [erastin],0.559
13,CN(C)CCOC(=O)COc1ccc(Cl)cc1 [Meclofenoxate hydrochloride] + CCOc1ccccc1-n1c(C(C)N2CCN(C(=O)COc3ccc(Cl)cc3)CC2)nc2ccccc2c1=O [erastin],0.693
14,Cc1cc(SCc2sc(-c3ccc(C(F)(F)F)c(F)c3)nc2C)ccc1OCC(=O)O + CCOc1ccccc1-n1c(C(C)N2CCN(C(=O)COc3ccc(Cl)cc3)CC2)nc2ccccc2c1=O [erastin],0.849
15,CC(C)=CCC[C@](C)(O)[C@H]1CC[C@]2(C)[C@@H]1[C@H](O)C[C@@H]1[C@@]3(C)CC[C@H](O)C(C)(C)[C@@H]3[C@@H](O[C@@H]3O[C@H](CO)[C@@H](O)[C@H](O)[C@H]3O)C[C@]12C [Ginsenoside Rh1] + CCOc1ccccc1-n1c(C(C)N2CCN(C(=O)COc3ccc(Cl)cc3)CC2)nc2ccccc2c1=O [erastin],0.679
16,CC(C)OC(=O)C(C(=O)OC(C)C)=C1SC=CS1 [Malotilate] + CCOc1ccccc1-n1c(C(C)N2CCN(C(=O)COc3ccc(Cl)cc3)CC2)nc2ccccc2c1=O [erastin],0.459
17,NC(=O)c1cccc(-c2cccc(OC(=O)NC3CCCCC3)c2)c1 + CCOc1ccccc1-n1c(C(C)N2CCN(C(=O)COc3ccc(Cl)cc3)CC2)nc2ccccc2c1=O [erastin],0.756
18,O=c1ccc2cc(O)c(O)cc2o1 [Esculetin] + CCOc1ccccc1-n1c(C(C)N2CCN(C(=O)COc3ccc(Cl)cc3)CC2)nc2ccccc2c1=O [erastin],0.648
19,CC[C@H](C)C(=O)O[C@H]1C[C@H](O)C=C2C=C[C@H](C)[C@H](CC[C@@H](O)C[C@@H](O)CC(=O)O)[C@H]21 [Pravastatin sodium] + CCOc1ccccc1-n1c(C(C)N2CCN(C(=O)COc3ccc(Cl)cc3)CC2)nc2ccccc2c1=O [erastin],0.909

row,SMILES,relative cell viability
1,CCCc1c(OCCCOc2ccc(OCC(=O)O)cc2)ccc(C(C)=O)c1O + CCOc1ccccc1-n1c(C(C)N2CCN(C(=O)COc3ccc(Cl)cc3)CC2)nc2ccccc2c1=O [erastin],0.752
2,O=C1c2cccc(O)c2C(=O)c2c(O)cccc21 [Antrapurol] + CCOc1ccccc1-n1c(C(C)N2CCN(C(=O)COc3ccc(Cl)cc3)CC2)nc2ccccc2c1=O [erastin],0.735
3,C=CCc1ccc(O)c(-c2cc(CC=C)ccc2O)c1 [Magnolol] + CCOc1ccccc1-n1c(C(C)N2CCN(C(=O)COc3ccc(Cl)cc3)CC2)nc2ccccc2c1=O [erastin],0.99
4,CC(C)(Oc1ccc(CCNC(=O)c2ccc(Cl)cc2)cc1)C(=O)O [Bezafibrate] + CCOc1ccccc1-n1c(C(C)N2CCN(C(=O)COc3ccc(Cl)cc3)CC2)nc2ccccc2c1=O [erastin],0.736
5,N#Cc1ccc(Oc2cccc(NC(=O)Nc3ccc(Cl)c(C(F)(F)F)c3)c2)cc1 + CCOc1ccccc1-n1c(C(C)N2CCN(C(=O)COc3ccc(Cl)cc3)CC2)nc2ccccc2c1=O [erastin],0.0713
6,CN(CCOc1ccc(CC2SC(=O)NC2=O)cc1)c1ccccn1 (configuration not stated) [Rosiglitazone] + CCOc1ccccc1-n1c(C(C)N2CCN(C(=O)COc3ccc(Cl)cc3)CC2)nc2ccccc2c1=O [erastin],0.999
7,N#Cc1c(O)c2c(-c3ccc(-c4ccccc4O)cc3)csc2[nH]c1=O + CCOc1ccccc1-n1c(C(C)N2CCN(C(=O)COc3ccc(Cl)cc3)CC2)nc2ccccc2c1=O [erastin],0.521
8,O=C(O)CN(CC(=O)O)c1ccccc1OCCOc1ccccc1N(CC(=O)O)CC(=O)O + CCOc1ccccc1-n1c(C(C)N2CCN(C(=O)COc3ccc(Cl)cc3)CC2)nc2ccccc2c1=O [erastin],0.597
9,Cc1c(C(=O)NN2CCCCC2)nn(-c2ccc(Cl)cc2Cl)c1-c1ccc(Cl)cc1 [Rimonabant] + CCOc1ccccc1-n1c(C(C)N2CCN(C(=O)COc3ccc(Cl)cc3)CC2)nc2ccccc2c1=O [erastin],0.581
10,CC(C)[C@H](N=C(NS(=O)(=O)c1ccc(Cl)cc1)N1C[C@H](c2ccccc2)C(c2ccc(Cl)cc2)=N1)C(N)=O + CCOc1ccccc1-n1c(C(C)N2CCN(C(=O)COc3ccc(Cl)cc3)CC2)nc2ccccc2c1=O [erastin],0.483
11,CCC(=O)Nc1cccc(Oc2nc(Nc3ccc(N4CCN(C)CC4)cc3OC)ncc2Cl)c1 + CCOc1ccccc1-n1c(C(C)N2CCN(C(=O)COc3ccc(Cl)cc3)CC2)nc2ccccc2c1=O [erastin],0.255
12,Nc1ccc(O)c(C(=O)O)c1 [Mesalamine] + CCOc1ccccc1-n1c(C(C)N2CCN(C(=O)COc3ccc(Cl)cc3)CC2)nc2ccccc2c1=O [erastin],0.772
13,CC(C)(Oc1ccc(C(=O)c2ccc(Cl)cc2)cc1)C(=O)O [Choline Fenofibrate] + CCOc1ccccc1-n1c(C(C)N2CCN(C(=O)COc3ccc(Cl)cc3)CC2)nc2ccccc2c1=O [erastin],0.848
14,COC(=O)CN(c1ccc(CN(c2ccc(OCc3ccc(C)cc3)c(C(=O)OC)c2)S(=O)(=O)Cc2ccccc2)cc1)S(C)(=O)=O + CCOc1ccccc1-n1c(C(C)N2CCN(C(=O)COc3ccc(Cl)cc3)CC2)nc2ccccc2c1=O [erastin],0.624
15,C[C@@H]1C(=O)O[C@H]2[C@H](O)[C@@]34O[C@@H]5OC(=O)[C@H](O)[C@@]56[C@H](C(C)(C)C)[C@H](O)C(OC3=O)[C@]64[C@@]12O (some centres not stated) [Ginkgolide C] + CCOc1ccccc1-n1c(C(C)N2CCN(C(=O)COc3ccc(Cl)cc3)CC2)nc2ccccc2c1=O [erastin],0.697
16,COC(=O)c1cc(Cl)c(O)c(S(=O)(=O)Nc2cc(-c3ccccc3)c(F)cc2F)c1 + CCOc1ccccc1-n1c(C(C)N2CCN(C(=O)COc3ccc(Cl)cc3)CC2)nc2ccccc2c1=O [erastin],0.728
17,COC(=O)c1sccc1S(=O)(=O)Nc1ccc(Nc2ccccc2)cc1OC + CCOc1ccccc1-n1c(C(C)N2CCN(C(=O)COc3ccc(Cl)cc3)CC2)nc2ccccc2c1=O [erastin],0.529
18,CC1(C)C[C@H]2C3=CC[C@@H]4[C@@]5(C)CC[C@H](O)[C@@](C)(CO)[C@@H]5CC[C@@]4(C)[C@]3(C)C[C@H](O)[C@@]2(CO)[C@@H](O)[C@@H]1O [Gymnemagenin] + CCOc1ccccc1-n1c(C(C)N2CCN(C(=O)COc3ccc(Cl)cc3)CC2)nc2ccccc2c1=O [erastin],0.918
